Measured values taken from PubChem BioAssay (Tox21).
Calls of active or inactive are those of the source. Unless noted, calls follow the shape of the dose curve; as a rule, active = well fitted curve in the direction sought with a large enough effect in the repeat runs; inconclusive = weak or mixed curves; inactive = no such curve, though single readings can be large; an effect the other way counts as inactive or inconclusive.

Columns and labels:
[1] = qHTS assay to identify small molecule antagonists of the glucocorticoid receptor (GR) signaling pathway - cell viability counter screen (AID 720693); also: nearly all actives have a fitted effect of over 55% in size
[2] = qHTS assay to identify small molecule antagonists of the androgen receptor (AR) signaling pathway - cell viability counter screen (AID 743033; also: nearly all actives have a fitted effect of over 45% in size)
[3] = qHTS assay to identify small molecule antagonists of the androgen receptor (AR) signaling pathway using the MDA cell line - cell viability counter screen (AID 743041; also: nearly all actives have a fitted effect of over 45% in size)
Method in brief: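 Using the breast carcinoma line MDA-kb2 AR-luc, test chemicals were co-incubated with R1881 for 16 h; CellTiter-Fluor reagent, added at 15.5 h, provided a fluorescence measure of live cells.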

[4] = tested on: thyroid hormone receptor (rat, GH3 cells); assay: qHTS assay to identify small molecule agonists of the thyroid receptor (TR) signaling pathway (AID 743066; calls by dose curve)
[5] = molecular target: Estrogen receptor (Homo sapiens) (UniProt P03372); assay: qHTS assay to identify small molecule antagonists of the estrogen receptor alpha (ER-alpha) signaling pathway (AID 743069; active = well fitted curve in the direction sought with a large enough effect in the signal ratio in the repeat runs, not every such curve was filed as active; inconclusive = weak or mixed curves, or effect the other way; inactive = no such curve, though single readings can be large or run the other way; the % refers to the signal ratio; also: potency is read from the fitted curve at half-maximal effect)
Method in brief: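 Fluorescence intensity from a beta-lactamase FRET substrate served as the read-out. Cells: HEK293 with stably integrated ER-alpha-UAS-bla reporter. Agonist 17beta-estradiol was co-added with compounds; incubation 18 hr at 37C, substrate 2 hr at room temperature.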

[6] = qHTS assay to identify small molecule antagonists of the estrogen receptor alpha (ER-alpha) signaling pathway - cell viability counter screen (AID 743074; calls by dose curve; also: nearly all actives have a fitted effect of over 45% in size; also: potency is read from the fitted curve at half-maximal effect)
[7] = molecular target: Estrogen receptor (Homo sapiens) (UniProt P03372); assay: qHTS assay to identify small molecule agonists of the estrogen receptor alpha (ER-alpha) signaling pathway (AID 743075; calls by dose curve)
[8] = molecular target: Estrogen receptor (Homo sapiens) (UniProt P03372); assay: qHTS assay to identify small molecule agonists of the estrogen receptor alpha (ER-alpha) signaling pathway using the BG1 cell line (AID 743079); also: nearly all actives have a fitted effect of over 20% in size; also: potency is read from the fitted curve at half-maximal effect
[9] = molecular target: Aromatase (Homo sapiens) (UniProt P11511); assay: qHTS assay to identify aromatase inhibitors (AID 743083); also: series mostly up to about 70 µM; nearly all actives have a fitted effect of over 55% in size
[10] = qHTS assay for identifying genotoxic compounds that show differential cytotoxicity against isogenic chicken DT40 cell lines with known DNA damage response pathways - wild type cell line (AID 743012); also: nearly all actives have a fitted effect of over 60% in size; also: potency is read from the fitted curve at half-maximal effect
Method in brief: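 Endpoint: CellTiter-Glo luminescence, 30 min RT. Cells: wild type DT40, 300/well. Exposure: compounds in DMSO, 40 h, 37 C/5% CO2, after ~0.5 h pre-incubation.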

[11] = qHTS assay for identifying genotoxic compounds that show differential cytotoxicity against isogenic chicken DT40 cell lines with known DNA damage response pathways - Rev3 mutant cell line (AID 743014); also: nearly all actives have a fitted effect of over 55% in size; also: potency is read from the fitted curve at half-maximal effect
[12] = qHTS assay for identifying genotoxic compounds that show differential cytotoxicity against isogenic chicken DT40 cell lines with known DNA damage response pathways - Rad54/Ku70 mutant cell line (AID 743015); also: nearly all actives have a fitted effect of over 60% in size; also: potency is read from the fitted curve at half-maximal effect
[13] = qHTS assay to identify small molecule antagonists of the thyroid receptor (TR) signaling pathway - cell viability counter screen (AID 743064); also: nearly all actives have a fitted effect of over 50% in size; also: potency is read from the fitted curve at half-maximal effect
Method in brief: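 In-well cytotoxicity read by CellTiter-Fluor (30 min, 37 C) following 23.5 h exposure of GH3 cells bearing a TRE-luciferase sensor. Compounds were added alongside 1 nM (final) T3 to drive TR transactivation.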

[14] = qHTS assay to identify small molecule antagonists of the thyroid receptor (TR) signaling pathway (AID 743065); also: nearly all actives have a fitted effect of over 55% in size; also: potency is read from the fitted curve at half-maximal effect; as to activity, negative = inhibition: series mostly up to about 70 µM
Method in brief: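 Antagonism measured as loss of luciferase signal in GH3 cells stably carrying a TRE-luciferase reporter, co-treated with compound and T3 (1 nM final) for 23.5 h at 37 C. Viability was read in the same well by CellTiter-Fluor.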

[15] = qHTS assay to identify small molecule antagonists of the estrogen receptor alpha (ER-alpha) signaling pathway using the BG1 cell line (AID 743080; calls by dose curve;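 also: BG1 cells stimulated with 17beta-estradiol alongside compound; series mostly up to about 70 µM; nearly all actives have a fitted effect of over 25% in size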)
Method in brief: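 After 5 days in phenol-red-free 10% charcoal-stripped FBS medium, BG1-Luc-4E2 cells were seeded, left 24 h at 37 C, co-treated with compounds and 17beta-estradiol for 21.5 h, then assayed for viability and luciferase.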

[16] = qHTS assay to identify small molecule antagonists of the estrogen receptor alpha (ER-alpha) signaling pathway using the BG1 cell line - cell viability counter screen (AID 743081);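 also: compound given together with 17beta-estradiol as the ER stimulus; nearly all actives have a fitted effect of over 45% in size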; also: potency is read from the fitted curve at half-maximal effect; as to activity change, negative = cytotoxicity: series mostly up to about 70 µM
% is scaled to controls: 0 for no effect and ±100 for the full control effect.

Chain of Aromatase (Homo sapiens) (P11511 whole entry, looked up): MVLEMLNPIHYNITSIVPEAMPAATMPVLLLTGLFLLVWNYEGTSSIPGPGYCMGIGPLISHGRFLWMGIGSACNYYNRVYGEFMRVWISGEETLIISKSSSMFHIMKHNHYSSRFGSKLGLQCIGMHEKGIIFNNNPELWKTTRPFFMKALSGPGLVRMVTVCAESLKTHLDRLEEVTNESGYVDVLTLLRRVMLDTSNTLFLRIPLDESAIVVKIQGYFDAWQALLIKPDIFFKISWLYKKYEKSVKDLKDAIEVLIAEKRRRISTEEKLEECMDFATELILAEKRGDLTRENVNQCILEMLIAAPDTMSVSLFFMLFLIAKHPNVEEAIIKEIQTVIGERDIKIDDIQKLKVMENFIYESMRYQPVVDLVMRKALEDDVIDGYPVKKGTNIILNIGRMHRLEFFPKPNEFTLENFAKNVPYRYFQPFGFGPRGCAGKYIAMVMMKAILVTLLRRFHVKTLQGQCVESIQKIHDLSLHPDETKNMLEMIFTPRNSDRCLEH
Chain of Estrogen receptor (Homo sapiens) (P03372 whole entry, looked up): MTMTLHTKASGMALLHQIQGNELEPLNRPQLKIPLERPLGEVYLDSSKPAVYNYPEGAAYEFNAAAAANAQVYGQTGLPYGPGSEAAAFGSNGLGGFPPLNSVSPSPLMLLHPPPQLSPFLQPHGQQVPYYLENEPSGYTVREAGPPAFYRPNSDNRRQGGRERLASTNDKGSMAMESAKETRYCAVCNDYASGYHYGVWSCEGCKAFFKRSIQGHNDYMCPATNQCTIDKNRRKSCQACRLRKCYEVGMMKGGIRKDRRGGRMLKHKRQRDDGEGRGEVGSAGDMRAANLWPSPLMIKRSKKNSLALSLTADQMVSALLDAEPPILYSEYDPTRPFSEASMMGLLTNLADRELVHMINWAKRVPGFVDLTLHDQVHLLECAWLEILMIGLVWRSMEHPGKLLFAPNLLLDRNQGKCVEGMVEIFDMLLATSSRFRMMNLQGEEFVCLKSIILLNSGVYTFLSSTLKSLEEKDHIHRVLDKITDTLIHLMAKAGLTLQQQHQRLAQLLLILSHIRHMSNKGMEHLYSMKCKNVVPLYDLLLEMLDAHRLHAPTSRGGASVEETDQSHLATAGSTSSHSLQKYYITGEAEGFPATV

O=C(CC(=O)C(F)(F)F)c1ccccc1
inactive: outcome [1] | outcome [2] | Potency [3] | outcome [4] | Potency [6] | outcome [7] | Potency [9]
active: Potency [5] 28 µM [inconclusive] | Potency [8] 19.6 µM

Cc1ccc(C)c(N)c1
inactive: Potency [10] | Potency [11] | Potency [12] | outcome [2] | Potency [3] | Potency [13] | Potency [14] | outcome [4] | Potency [5] | Potency [6] | outcome [7] | outcome [15] | Potency [16] | Potency [9]
active: Potency [8] 77 µM

CCOc1ccc(NS(=O)(=O)c2ccc(N)cc2)nn1
inactive: Potency [10] | Potency [11] | Potency [12] | outcome [2] | Potency [3] | Potency [13] | Potency [14] | outcome [4]

CN1CCN(c2c(F)cc3c(=O)c(C(=O)O)cn(CCF)c3c2F)CC1
inactive: outcome [1] | outcome [2] | Potency [3] | Potency [13] | outcome [4] | Potency [5] | Potency [6] | outcome [7] | outcome [15] | Potency [9]

NC(Cc1ccc(F)cc1)C(=O)O (configuration not stated)
active: Potency [12] 1.87 µM | Potency [13] 2.64 µM
inactive: viability change, negative = cytotoxic [1] -1.1% [at 7.04 µM] | activity change, negative = cytotoxicity [2] -0.148% [at 7.04 µM] | viability change, negative = cytotoxic [3] -1.4% [at 8.47 µM] | activation [4] -5.43% [at 8.08 µM] | activity, negative = cytotoxicity [6] -20% [at 6.72 µM] | activity change, negative = cytotoxicity [16] -2.97% [at 8.47 µM] | activity, negative = inhibition [9] -6.6% [at 8.47 µM]

O=C1N(c2ccccc2)c2ccccc2C1(Cc1ccncc1)Cc1ccncc1
inactive: outcome [1] | Potency [12] | outcome [2] | Potency [3] | Potency [13] | Potency [14] | outcome [4] | Potency [5] | outcome [7] | Potency [8] | outcome [15] | Potency [16] | Potency [9]

COC(=O)N[C@H](C(=O)N[C@@H](Cc1ccccc1)[C@@H](O)CN(Cc1ccc(-c2ccccn2)cc1)NC(=O)[C@@H](NC(=O)OC)C(C)(C)C)C(C)(C)C
inactive: outcome [1] | outcome [2] | Potency [3] | Potency [13] | outcome [4] | Potency [5] | outcome [7] | Potency [16] | Potency [9]

O=C(O)c1ccccc1Nc1cc(Cl)ccc1C(=O)O
inactive: Potency [10] | Potency [11] | Potency [12] | outcome [2] | Potency [3] | Potency [13] | Potency [14] | outcome [4] | outcome [7] | Potency [8] | outcome [15] | Potency [16] | Potency [9]

CCN1CC(CCN2CCOCC2)C(c2ccccc2)(c2ccccc2)C1=O (configuration not stated)
inactive: outcome [1] | Potency [12] | outcome [2] | Potency [3] | Potency [13] | outcome [4] | Potency [6] | Potency [16] | Potency [9]

CCOc1ccc2nc(N)sc2c1
inactive: outcome [1] | outcome [2] | Potency [3] | Potency [13] | outcome [4] | Potency [5] | Potency [6] | outcome [7] | Potency [16] | Potency [9]
active: Potency [8] 4.29 µM

CC(C)(C)C1CCCCC1=O (configuration not stated)
inactive: Potency [10] | Potency [11] | Potency [12] | outcome [2] | Potency [3] | Potency [13] | Potency [14] | outcome [4] | Potency [5] | Potency [6] | outcome [7] | Potency [8] | outcome [15] | Potency [16] | Potency [9]

C=CCCC=C
inactive: Potency [10] | Potency [11] | Potency [12] | outcome [2] | Potency [3] | Potency [13] | Potency [14] | outcome [4] | Potency [5] | Potency [6] | outcome [7] | Potency [8] | outcome [15] | Potency [16] | Potency [9]

O=Cc1ccc(F)c(Br)c1
inactive: outcome [1] | Potency [11] | outcome [2] | Potency [3] | Potency [13] | outcome [4] | Potency [5] | Potency [6] | outcome [7] | Potency [8] | outcome [15] | Potency [16] | Potency [9]

CC1=C(O)C(=O)OC1C (configuration not stated)
inactive: Potency [10] | Potency [11] | Potency [12] | outcome [2] | Potency [3] | Potency [13] | Potency [14] | outcome [4] | Potency [6] | Potency [16] | Potency [9]

CC(C)(C)c1ccc(OC(=O)c2ccccc2O)cc1
active: Potency [8] 27.3 µM
inactive: outcome [1] | Potency [12] | outcome [2] | Potency [3] | outcome [4] | Potency [5] | Potency [6] | outcome [7] | Potency [16] | Potency [9]

O=C(Cl)c1cccc([N+](=O)[O-])c1
inactive: outcome [1] | outcome [2] | Potency [3] | Potency [14] | outcome [4] | Potency [5] | Potency [6] | outcome [7] | Potency [8] | outcome [15] | Potency [16] | Potency [9]

CC/C=C\CCOC(=O)C(C)C
inactive: outcome [1] | Potency [12] | outcome [2] | Potency [3] | Potency [13] | Potency [14] | outcome [4] | Potency [5] | Potency [6] | outcome [7] | Potency [8] | outcome [15] | Potency [16] | Potency [9]

OCc1c2ccccc2cc2ccccc12
active: Potency [8] 54.6 µM
inactive: outcome [1] | outcome [2] | Potency [3] | Potency [13] | Potency [6] | outcome [7] | Potency [16] | Potency [9]

CC(C)NCC(O)COc1ccc(CCOCC2CC2)cc1 (configuration not stated)
inactive: outcome [1] | outcome [2] | Potency [3] | Potency [13] | outcome [4] | Potency [6] | Potency [16] | Potency [9]
active: Potency [12] 29.8 µM

NC/C=C/C(=O)O
inactive: Potency [10] | Potency [11] | Potency [12] | outcome [2] | Potency [3] | Potency [13] | Potency [14] | outcome [4] | Potency [6] | Potency [16] | Potency [9]

COc1cc(N)c(Cl)cc1C(=O)NC1CCN(Cc2ccccc2)CC1
inactive: outcome [1] | Potency [3] | Potency [13] | Potency [5] | Potency [6] | outcome [7] | Potency [8] | outcome [15] | Potency [16]

CCCCNc1cc(C(=O)O)cc(S(N)(=O)=O)c1Oc1ccccc1
inactive: Potency [11] | Potency [12] | outcome [2] | Potency [3] | Potency [13] | Potency [14] | outcome [4] | Potency [6] | Potency [16] | Potency [9]

CCOC(=O)COc1ccc2c(c1)CC(NCC(O)c1cccc(Cl)c1)CC2 (configuration not stated)
active: Potency [10] 54.9 µM | Potency [11] 54.9 µM | Potency [12] 54.9 µM | Potency [13] 27.5 µM | Potency [14] 48.9 µM
inactive: Potency [3] | Potency [5] | outcome [7] | Potency [8] | Potency [16]

Cc1cc2c(s1)Nc1ccccc1N=C2N1CCN(C)CC1
inactive: outcome [2] | Potency [3] | outcome [4] | Potency [5] | Potency [6] | outcome [7] | Potency [8] | outcome [15] | Potency [16] | Potency [9]
active: Potency [13] 13.3 µM

O=C1CCC(C2CCCCC2)CC1
inactive: Potency [10] | Potency [11] | Potency [12] | outcome [2] | Potency [3] | Potency [13] | outcome [4] | Potency [16] | Potency [9]

CCCNC(C)C(=O)Nc1c(C)csc1C(=O)OC (configuration not stated)
inactive: Potency [10] | Potency [12] | outcome [2] | Potency [3] | Potency [13] | outcome [4] | Potency [5] | Potency [6] | outcome [7] | Potency [8] | outcome [15] | Potency [16] | Potency [9]

CN(C)CC[C@@H](c1ccc(Cl)cc1)c1ccccn1
inactive: Potency [11] | Potency [12] | outcome [2] | Potency [3] | outcome [4]

CCN(CC)CCOc1ccc(Cc2ccccc2)cc1
active: Potency [10] 0.473 µM | Potency [11] 0.188 µM | Potency [12] 0.376 µM | Potency [13] 11.9 µM | Potency [14] 10.6 µM | Potency [6] 26.8 µM | Potency [16] 29.8 µM
inactive: outcome [2] | Potency [9]
